According to PubChem BioAssay AID588763 (NMMLSC, 2011):
Results with a measured potency or affinity are listed apart. Active and inactive are the calls of the source. No rule for the calls is given here.

molecular target: Beta-2 adrenergic receptor (Homo sapiens) (UniProt P07550); test: ADRB2 activation measured by internalization – cell-based, FAP fluorogen, flow cytometry, cherry pick 1, dose response (AID 588763); conditions: AM2.2-beta2AR cells, 90 min; series mostly up to 33 µM
Sequence (P07550 whole entry, looked up): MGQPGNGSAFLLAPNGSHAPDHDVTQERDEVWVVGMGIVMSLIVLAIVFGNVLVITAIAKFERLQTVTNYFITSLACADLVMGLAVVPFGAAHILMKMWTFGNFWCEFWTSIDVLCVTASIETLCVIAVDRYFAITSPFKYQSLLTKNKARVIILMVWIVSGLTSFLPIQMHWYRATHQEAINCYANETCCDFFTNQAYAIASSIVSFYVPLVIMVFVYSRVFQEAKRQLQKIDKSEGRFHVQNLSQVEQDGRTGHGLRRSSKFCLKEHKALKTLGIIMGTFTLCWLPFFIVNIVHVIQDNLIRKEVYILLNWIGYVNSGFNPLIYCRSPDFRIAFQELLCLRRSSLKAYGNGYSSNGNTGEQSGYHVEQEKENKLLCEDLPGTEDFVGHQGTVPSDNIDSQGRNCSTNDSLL

SMILES	outcome
CCN(CC)CCNc1ncnc2c1sc1nc(N3CCCC3)c3c(c12)CC(C)(C)OC3	inactive
CCOc1cc(-c2nc3ccccn3c2NCC2CCCO2)ccc1O (configuration not stated)	inactive
COc1ccc(N2CCN(C(=O)CN(C)S(=O)(=O)c3cc(C)ccc3OC)CC2)cc1	inactive
Cc1cccc(-c2nnc(SCc3nc4ccccc4[nH]3)n2Cc2ccco2)c1	inactive
CCCOc1ccc(-c2nnn(CC(=O)Nc3cccc(C(=O)OC)c3)n2)cc1	inactive
COc1ccccc1N1CCN(C(=O)CN(C)S(=O)(=O)c2cc(C)ccc2OC)CC1	inactive
CCOc1ccc(NC(=O)COc2ccc(S(=O)(=O)N3CCOCC3)cc2)cc1	inactive
CC(NCCc1ccc(O)cc1)C(O)c1ccc(O)cc1 (configuration not stated)	inactive
COc1ccc(-c2nc3c4ccccc4ccn3c2CN2CCOCC2)cc1OC	inactive
Cc1ccc(S(=O)(=O)c2ccc([N+](=O)[O-])o2)cc1	inactive
CCOC(=O)C1CCN(C(=O)COC(=O)c2ccccc2C(=O)c2ccc(Cl)cc2)CC1	inactive
COc1ccc(OC)c(S(=O)(=O)N(C)CC(=O)N2CCN(c3ccccc3F)CC2)c1	inactive
Cc1ccccc1NC(=O)COc1ccc(S(=O)(=O)N2CCCC2)cc1C	inactive
O=C(COc1ccc(S(=O)(=O)N2CCOCC2)cc1)Nc1ccc2c(c1)OCCO2	inactive
Cc1ccc(OCc2cc(C(=O)NCc3cc(F)ccc3C)no2)cn1	inactive
CCOC(=O)c1ccc(NC(=O)Cn2nnc(-c3ccccc3C)n2)cc1	inactive
COc1ccc(S(=O)(=O)N(C)CC(=O)N2CCN(c3ccccc3)CC2)cc1	inactive
